The campaign covered roughly 220,000 compounds. About 910 (0.41%) were called active.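 Rule for the calls: active = primary inhibition above the hit cutoff, then over 50% inhibition at one or more dose response concentrations (cut at about 23% in these data, passing the limit was not always enough); inconclusive = conflicting primary data, or primary hits not chosen for dose response; inactive = low primary inhibition, or under 50% at every dose.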 The sample as a whole holds a higher share of actives than the screen did. Potency and affinity values are given separately.
What follows are compounds tested against Aminopeptidase N (Plasmodium falciparum (isolate 3D7)) (UniProt O96935) (assay: P. falciparum M1AAP inhibitors, biochemical, fluorogenic H-Leu-NHMec substrate, 1536-well (AID 1445;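 note: plate controls were DMSO full reaction for no effect and no enzyme background for full effect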)). Settings: recombinant M1AAP, H-Leu-NHMec fluorogenic kinetic assay; at 30 µM, stronger effect = higher value unless noted.
Sequence of Aminopeptidase N (Plasmodium falciparum (isolate 3D7)) (O96935 whole entry, looked up): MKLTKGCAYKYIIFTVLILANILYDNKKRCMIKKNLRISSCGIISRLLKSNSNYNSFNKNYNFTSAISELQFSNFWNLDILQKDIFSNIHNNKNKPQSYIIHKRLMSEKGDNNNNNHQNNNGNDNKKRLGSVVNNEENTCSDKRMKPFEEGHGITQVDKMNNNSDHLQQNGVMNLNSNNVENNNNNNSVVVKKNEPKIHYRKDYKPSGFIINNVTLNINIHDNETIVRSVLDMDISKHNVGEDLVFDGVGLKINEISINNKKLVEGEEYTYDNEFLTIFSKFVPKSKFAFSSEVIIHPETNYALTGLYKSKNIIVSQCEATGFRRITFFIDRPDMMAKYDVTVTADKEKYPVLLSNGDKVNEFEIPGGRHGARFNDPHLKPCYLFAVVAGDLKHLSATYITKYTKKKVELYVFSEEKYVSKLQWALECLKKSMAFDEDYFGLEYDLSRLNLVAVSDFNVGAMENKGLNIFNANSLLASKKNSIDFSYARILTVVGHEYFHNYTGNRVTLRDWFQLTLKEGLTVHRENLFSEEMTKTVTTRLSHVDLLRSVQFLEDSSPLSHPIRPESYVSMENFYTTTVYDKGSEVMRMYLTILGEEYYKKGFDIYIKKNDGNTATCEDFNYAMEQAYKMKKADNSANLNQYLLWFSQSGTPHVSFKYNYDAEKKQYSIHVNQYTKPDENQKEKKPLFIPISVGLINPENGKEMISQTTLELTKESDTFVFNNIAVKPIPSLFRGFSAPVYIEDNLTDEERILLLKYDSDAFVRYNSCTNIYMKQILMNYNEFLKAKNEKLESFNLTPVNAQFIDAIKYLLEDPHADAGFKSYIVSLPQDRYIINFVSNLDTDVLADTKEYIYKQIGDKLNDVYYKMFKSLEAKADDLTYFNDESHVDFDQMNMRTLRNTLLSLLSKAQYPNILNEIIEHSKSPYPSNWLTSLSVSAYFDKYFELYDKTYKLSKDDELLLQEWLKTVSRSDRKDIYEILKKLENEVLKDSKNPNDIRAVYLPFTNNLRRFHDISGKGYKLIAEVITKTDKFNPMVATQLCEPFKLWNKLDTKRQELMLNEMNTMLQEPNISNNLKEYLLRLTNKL

Row | SMILES | inhibition
1 | Nc1ccc2nc(-c3ccccc3)[nH]c2c1 | 1.94% (inactive)
2 | COCCNc1cc(C)c(C#N)c2nc3ccccc3n12 | -4.32% (inactive)
3 | CCNC(=S)N1CCC(NC(=O)c2ccco2)CC1 | -4.14% (inactive)
4 | O=C(NCc1ccc2c(c1)OCO2)C1CCCN(S(=O)(=O)c2cccc3cccnc23)C1 (stereo not drawn) | 18.6% (inactive)
5 | CC(C)C(=O)NC(=S)Nc1ccc(S(=O)(=O)Nc2nccs2)cc1 | 2.01% (inactive)
6 | COc1ccc2[nH]cc(CCN=C3SCC(=O)N3C)c2c1 | -3.56% (inactive)
7 | Cc1ccc(S(=O)(=O)NC2=NCN(CCN3CCOCC3)CN2)cc1 | 2.01% (inactive)
8 | COc1ccc2cc3cc(C(=O)NCCN4CCN(c5ccccc5F)CC4)oc3nc2c1 | -0.03% (inactive)
9 | Nc1ccc2nc(-c3ccccc3)sc2c1 | 33.2% (inactive)
10 | CCCCOC(=O)Nc1nnc(CCOCC)s1 | 2.38% (inactive)
11 | O=C(NCCc1ccc(Cl)cc1)C1CCN(S(=O)(=O)c2ccc(Br)s2)CC1 | 4.81% (inactive)
12 | CC1=C(C(=O)Nc2ccccn2)C(c2ccc(N(C)C)cc2)n2ncnc2N1 (stereo not drawn) | -4.41% (inactive)
13 | Cn1c(=O)c2c(nc(SCCN3CCOCC3)n2Cc2ccc(F)cc2)n(C)c1=O | -1.46% (inactive)
14 | Cc1ccc(NC(=O)CCNS(=O)(=O)c2cc(Br)cnc2N)c(Cl)c1 | 6.45% (inactive)
15 | O=C(N/N=C\c1ccc([N+](=O)[O-])o1)C1COc2ccccc2O1 (stereo not drawn) | 15.2% (inactive)
16 | COC(=O)N/N=C\c1ccc(OC(=O)c2ccco2)cc1 | 5.66% (inactive)
17 | Cc1ccc(S(=O)(=O)N2CCN(C(=O)CC(C)(C)C)CC2)cc1 | 3.77% (inactive)
18 | COC(=O)Nc1ccc(=O)n(Cc2c(Cl)cccc2Cl)c1 | 4.71% (inactive)
19 | O=C(COc1cccc2cccnc12)N/N=C/c1ccccc1O | -2.77% (inactive)
20 | COc1ccc(NC(=O)C2CCCN(S(=O)(=O)c3ccc4c(c3)oc(=O)n4C)C2)cc1OC (stereo not drawn) | 3.43% (inactive)

Row | SMILES | inhibition
21 | O=C(O)c1c2c(nc3ccc(S(=O)(=O)N4CCC(C(=O)NC5CCCC5)CC4)cc13)CCCCC2 | 26.5% (active)
22 | CC(=O)N1CCc2cc(S(=O)(=O)CCC(=O)Nc3ccc4c(c3)OCCO4)ccc21 | 7.36% (inactive)
23 | Cc1ccsc1/C=N/NC(=O)c1ccc(-n2cccc2)cc1 | -0.71% (inactive)
24 | Cc1nc(NCc2ccccc2)sc1C(=O)Nc1ccccc1 | -1.78% (inactive)
25 | COc1cccc(-n2c(SCC(=O)NC3CCCCC3)nc3n[nH]c(C)c3c2=N)c1 | 57.3% (active)
26 | CCCCCCOc1ccc(C(=O)NCCCn2ccnc2)cc1 | -4.66% (inactive)
27 | CS(=O)(=O)N1CCC(C(=O)Nc2cccc(Cl)c2)CC1 | -2.4% (inactive)
28 | O=[N+]([O-])c1cc(Cl)ccc1-c1nc(-c2ccncc2)no1 | 3.23% (inactive)
29 | Cc1cc(C)cc(NC(=O)CCN2CC(C)OC(C)C2)c1 (stereo not drawn) | 0.2% (inactive)
30 | CCOC(=O)C1=C(C)N=c2s/c(=C3\C(=O)Nc4ccccc43)c(=O)n2C1c1ccc2c(c1)OCO2 (stereo not drawn) | 8.57% (inactive)
31 | NS(=O)(=O)c1ccc(-c2ccc(/C=N/NC(=O)c3ccc([N+](=O)[O-])cc3)o2)cc1 | 2.02% (inactive)
32 | Cc1cc(C)c2c3c(sc2n1)C1(CCSCC1)C(C#N)=C(N)O3 | 9.27% (inactive)
33 | c1ccc(OCc2nn3c(-c4ccco4)nnc3s2)cc1 | -2.34% (inactive)
34 | Cc1cccc(NC(=O)CN2C(=O)S/C(=C\c3ccc(O)c([N+](=O)[O-])c3)C2=O)c1 | 22.4% (inactive)
35 | O=C1N[C@@H](Cc2ccccc2)C(=O)N1CCN1CCOCC1 | -7.62% (inactive)
36 | O=C(NNC(=O)c1ccccc1Br)c1ccccc1Cl | 5.77% (inactive)
37 | CN(C)c1ccc(/C=N/NC(=O)CCCO)cc1 | 16.7% (inactive)
38 | N#Cc1c(NC(=O)Cn2c(=O)oc3ccccc32)oc(-c2ccccc2)c1-c1ccccc1 | 4.71% (inactive)
39 | Cc1ccccc1NC(=O)CN1C(=O)S/C(=C\c2ccc(-c3cccc(C(=O)O)c3C)o2)C1=O | -2.06% (inactive)
40 | Nc1cc(=O)[nH]c(SCC(=O)Nc2ccccc2-c2ccccc2)n1 | 2.73% (inactive)

Row | SMILES | inhibition
41 | CCCCN1CNC(=S)N(c2ccccc2OCC)C1 | 1.13% (inactive)
42 | O=C(N/N=C/c1cc(Cl)ccc1O)c1ccc(Br)cc1 | 22.2% (inactive)
43 | O=C(NCc1ccco1)c1nn2c(C(F)(F)F)cc(-c3cccs3)nc2c1Br | 15.8% (inactive)
44 | Cn1c(Cn2nnc(-c3ccccc3)n2)nnc1SCc1ccccc1Cl | 0.85% (inactive)
45 | CC(C)c1ccc(N2C=Nc3ccc(C(C)C)cc3C2)cc1 | 0.82% (inactive)
46 | COC(=O)CCP(=O)(O)Cc1ccccc1CP(=O)(O)CCC(=O)OC | 25.9% (active)
47 | Cc1cc2oc(=O)cc(CN3CCC(C)CC3)c2cc1Cl | 0.59% (inactive)
48 | COC(=O)C1=NN(C(=O)c2ccc(Br)cc2)C(O)(C(C)(C)C)C1 (stereo not drawn) | 53.2% (inactive)
49 | O=C(N[C@@H](Cc1ccc(O)cc1)C(=O)O)C(c1ccccc1)c1ccccc1 | 1.32% (inactive)
50 | CCOC(=O)N=Nc1c(O)n(CC)c2ccccc12 | 3.07% (inactive)
51 | CC(C)CC1C(C#N)=C(N)Oc2n[nH]c(-c3cccs3)c21 (stereo not drawn) | -0.26% (inactive)
52 | O=C(NCc1ccco1)c1cccc(F)c1 | 4.04% (inactive)
53 | Cc1ccc(/C=N/NC(=O)C(c2ccncc2)N2CCOCC2)cc1 (stereo not drawn) | 2.18% (inactive)
54 | O=C1CNC(=O)/C1=C\N1CCN(C(c2ccccc2)c2ccccc2)CC1 | 10.1% (inactive)
55 | CCOc1ccc(-n2c(C)cc(/C=C3/C(=N)N4C(=NC3=O)SN=C4S(C)(=O)=O)c2C)cc1 | 21.4% (inactive)
56 | Cc1ccc(N2C(=O)CCC2(C(N)=O)c2ccccc2)cc1 (stereo not drawn) | -0.36% (inactive)
57 | O=c1[nH]c(Cc2ccccc2Cl)nc2ccccc12 | -2.4% (inactive)
58 | Cc1cc(C)nc(N2CCC(C(=O)NCCc3ccc(F)cc3)CC2)n1 | 3.16% (inactive)

— PubChem BioAssay AID1445 (SRMLSC, 2008)
